p53 PUMA act: mutant p53 pathway re-activators, primary screen, cell-based, SW480, luciferase, single point, HTS; SW480 PUMA-promoter luciferase, p53 mutant reactivation; activation, % at 9.98 µM; 1.5% of 28,000 active; AID 624151, 2012; in the data active = activation above about 52%
c-Myc SMM: binders of human c-Myc, primary screen, biochemical, small molecule microarray, anti-His fluorescence; 1.5% of 17,000 active; Myc proto-oncogene protein (Homo sapiens), P01106; calls only; His-c-Myc binding; AID 624141, 2012;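 active = spot fluorescence over background with P-value below 7% in all four replicate spots, showing protein binding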;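 note: score is binary with 100 for all four spots passing and 0 otherwise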
mut p53 SMM: binders of human mutant p53, primary screen, biochemical, small molecule microarray, anti-GST fluorescence | small molecule microarray binding | calls only | 0.4% of 17,000 active | AID 624136, 2012;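 active = compounds whose four printed spots each glow above background more than chance allows, each with a p-value under 7%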
NFkB binder: binders of NF-kB p50 subunit, primary screen, biochemical, small molecule microarray, anti-His fluorescence. 1.3% of 17,000 active. calls only. Nuclear factor NF-kappa-B p105 subunit (Homo sapiens), P19838. anti-His fluorescence binding;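 active = spot fluorescence over background significantly raised, with a chance value under 7% in all four replicate spots of the compound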;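 note: probe protein is his-tagged human p50 processed subunit at 1 µg/ml; raw spot fluorescence signals with no normalization applied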
STAT3 binder: STAT3 binders, primary screen, biochemical, small molecule microarray, single point, set 2. His-STAT3 binding, anti-His fluorescence. calls only. AID 624138, 2012. 0.2% of 17,000 active;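 active = compounds whose four printed spots each show fluorescence over background unusually high for their array block, chance value under 7%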
The depositor's hits bear a star; i = inactive; / = not tested or not shown; + = active, no number. An excerpt weighted towards active compounds, which were near 2.6% of everything screened.

SMILES	p53 PUMA act	c-Myc SMM	mut p53 SMM	NFkB binder	STAT3 binder
CC(C)[C@H]1C(=O)N2CCC[C@H]2[C@]2(O)O[C@](NC(=O)[C@@H]3C=C4c5cccc6[nH]cc(c56)C[C@H]4N(C)C3)(C(C)C)C(=O)N12	7	i	i	i	i
CC(C)(O)/C=C/C(=O)[C@](C)(O)C1[C@H](O)C[C@@]2(C)[C@@H]3CC=C4C(CC(=O)C(=O)C4(C)C)[C@]3(C)C(=O)C[C@@]12C (some centres not stated)	-60	i	i	i	i
Oc1ccc2c3c1OC1c4[nH]c5c(c4CC4(O)C(C2)N(CC2CC2)CCC314)CC1(O)C2Cc3ccc(O)c4c3C1(CCN2CC1CC1)C5O4 (configuration not stated)	-1	i	i	i	i
CCn1cnc2c(Nc3cccc(Cl)c3)nc(N[C@@H]3CCCC[C@@H]3N)nc21	-63	+	i	i	i
Oc1cc2c(cc1O)C1c3ccccc3CNC1CC2 (configuration not stated)	-3	i	i	i	i
CN1CC(C(=O)N[C@]2(C)O[C@@]3(O)[C@@H]4CCCN4C(=O)[C@H](Cc4ccccc4)N3C2=O)C=C2c3cccc4[nH]cc(c34)C[C@H]21 (some centres not stated)	1	+	i	+	i
CCc1ccc(NC2=NCCS2)cc1	61*	/	/	/	/
NCC(=O)Nc1ccc(Br)cc1C(=O)c1ccccc1	113*	i	i	i	i

Screening results: PubChem, Broad Institute
